Screening results (PubChem)
The list is not random: actives were taken first. Their share in the collection is about 12%.
PI5P4K alpha inh: inhibitors of human PI5P4K alpha | P48426 | PI5P4Kalpha enzyme, ADP-Glo luminescence, 60 min; hits give low values | max response, % | 330,000 tested, 1.2% active | AID 652105; active = max response of -50% or lower; inconclusive = between -30% and -50%; inactive = -30% or higher; note: value at the top dose of about 77 µM; % is set by controls: 0 for no effect and ±100 for the full control effect
Target sequence (P48426 whole entry, looked up): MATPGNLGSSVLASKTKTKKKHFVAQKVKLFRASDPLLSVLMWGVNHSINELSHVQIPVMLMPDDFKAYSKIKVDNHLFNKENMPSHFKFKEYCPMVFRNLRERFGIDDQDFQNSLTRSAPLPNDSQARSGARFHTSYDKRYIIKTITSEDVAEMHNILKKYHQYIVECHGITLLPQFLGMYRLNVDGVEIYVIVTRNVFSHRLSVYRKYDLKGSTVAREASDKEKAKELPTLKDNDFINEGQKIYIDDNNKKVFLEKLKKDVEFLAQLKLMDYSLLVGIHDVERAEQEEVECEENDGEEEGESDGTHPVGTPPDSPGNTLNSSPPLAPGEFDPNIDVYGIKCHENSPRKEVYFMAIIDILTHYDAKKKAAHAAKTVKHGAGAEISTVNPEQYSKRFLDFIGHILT
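PI5P4Kalpha ADP-Glo assay; 5 microM ATP final; 60 min RT reaction; HEPES pH 7.4/EGTA/CHAPS, 5% DMSO; controls lacking substrate or enzyme; luminescent end-point.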
JMJD2A Tudor: blocks the human JMJD2A Tudor domain; O75164; Potency, µM (highest dose often 114 µM), without a hit: at the top dose activity change, negative = inhibition, most hits filed as inhibitors; AID 504339; 390,000 tested, 4.4% active; AlphaScreen JMJD2A-Tudor / H3K4me3 peptide binding; note: potency is the fitted concentration of half-maximal effect; % is set by controls: 0 for no effect and ±100 for the full control effect; nearly all actives have a fitted effect of over 50% in size
HP1b chromo inh: blocks HP1-beta chromodomain binding to methylated histone tails; 390,000 tested, 0.56% active; AlphaScreen HP1-beta / biotin-H3K9me3 peptide binding; Potency, µM (series often up to 114 µM), without a hit: at the top dose activity change, negative = inhibition, actives largely listed as inhibitors; note: potency is the fitted concentration of half-maximal effect; nearly all actives have a fitted effect of over 70% in size
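Compound inhibition of the preformed complex between 50 nM HP1-beta and 50 nM biotinylated H3K9me3 peptide was read by AlphaScreen. Buffer was PBS pH 7.4 with 0.01% Tween-20. Incubations ran 30 min at room temperature, with 10 ug/mL donor/acceptor beads.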
BAZ2B block: blocks human BAZ2B; Q9UIF8; AlphaScreen BAZ2B-H3K14Ac peptide displacement; Potency, µM (top dose mostly 114 µM), without a hit: at the top dose activity change, negative = inhibition, hits mostly inhibitors; 360,000 tested, 4.4% active; AID 504333; note: potency is the fitted concentration of half-maximal effect; % is set by controls: 0 for no effect and ±100 for the full control effect; nearly all actives have a fitted effect of over 60% in size
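AlphaScreen displacement of biotin-H3(5-23)K14Ac peptide (50 nM final) from BAZ2B (50 nM final) in PBS pH 7.4, 0.01% Tween-20; complex preformed 30 min RT, then compounds (top 110 uM) 30 min RT, beads 20 min dark.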
PLK1 PBD block: PLK1 (human) polo-box domain binding inhibition | Potency, µM, without a hit: max response, negative = inhibition, usual class: inhibitors | 360,000 tested, 2.8% active | P53350 | AID 720504 | Plk1 PBD binding of FITC phosphopeptide, fluorescence polarization; note: potency is the fitted concentration of half-maximal effect; series mostly up to about 57 µM; % is set by controls: 0 for no effect and ±100 for the full control effect; nearly all actives have a fitted effect of over 65% in size
G9a block: inhibitors of human histone lysine methyltransferase G9a; Q96KQ7; G9a H3K9 monomethylation, AlphaScreen, 2 h; Potency, µM (top dose mostly 102 µM), for inactives: at the highest dose activity, negative = inhibition, actives largely listed as inhibitors; 350,000 tested, 8.8% active; AID 504332; note: potency is the fitted concentration of half-maximal effect; % is set by controls: 0 for no effect and ±100 for the full control effect; nearly all actives have a fitted effect of over 75% in size
Target sequence (Q96KQ7 913-1193 limits assumed): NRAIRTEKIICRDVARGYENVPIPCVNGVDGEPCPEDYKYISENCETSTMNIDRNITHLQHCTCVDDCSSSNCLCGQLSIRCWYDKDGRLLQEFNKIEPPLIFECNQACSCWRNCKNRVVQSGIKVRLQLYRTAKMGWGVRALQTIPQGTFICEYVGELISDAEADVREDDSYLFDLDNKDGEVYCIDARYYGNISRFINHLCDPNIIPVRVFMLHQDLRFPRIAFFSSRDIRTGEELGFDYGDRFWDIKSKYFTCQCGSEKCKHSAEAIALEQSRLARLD
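Readings reflect AlphaScreen signal from monomethyl-H3K9 antibody detection. HMT at 20 nM; substrate b-H3K9 500 nM; cofactor SAM 20 uM; 2 h RT reaction; compounds tested as titrations in qHTS with 15 min preincubation.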
* hit, by the source's call; ? = inconclusive; . = no result shown; [ ] = remark or other dose. Unless noted, calls come from the whole dose curve; as a rule, active = well fitted curve in the direction sought with a large enough effect; inconclusive = small, poorly fitted or top-dose-only effect, or another doubt; inactive = no such curve, though single readings can be large; an effect the other way counts as inactive or inconclusive.

SMILES | PI5P4K alpha inh | JMJD2A Tudor | HP1b chromo inh | BAZ2B block | PLK1 PBD block | G9a block
COc1cc2c(cc1OC)C1O[C@](CCCCN3C(=O)c4ccccc4C3=O)(C2)OC2=C1C(=O)OC1(CCCCC1)C2 | . | . | . | 1%[22.9 µM] | . | .
O=c1[nH]c2cnn(-c3ccccc3)c2c(=O)n1O | -3 | 56µM* | 14% | . | -8% | .
Cc1ccc(-c2nnn(CC(=O)N(Cc3ccco3)C(C(=O)NC(C)(C)C)c3ccc(C)o3)n2)o1 (centres undefined) | -1 | ? | 36% | -27% | -14% | -6%
CCOC(=O)C1=C(CSc2nc(-c3ccncc3)ccc2C#N)OC(N)=C(C#N)C1c1ccc(OC)cc1 (centres undefined) | -29 | ? | 8% | ? | 0% | 40µM*
Clc1ccc(C2=Nn3c(nnc3-c3n[nH]c4c3CCC4)SC2)cc1Cl | . | ? | 4% | -3% | -4% | 11µM*
CCCCOCCCNC(=O)C[C@@H]1C[C@@]2(C(=O)OC)CC(C)(C)CC=C2N(Cc2ccco2)C1=O | -7 | . | . | . | -6% | .
NC(=O)c1sc2nc(-c3cccnc3)ccc2c1N | ? | -17% | 35% | -28% | -13% | 10µM*
CCN(CC)C(=O)c1[nH]cnc1C(=O)NCC(=O)OCc1ccccc1 | 7 | -17% | 54% | -3% | -4% | 79µM*
COc1ccccc1NC(=O)C1=C(C)Nc2nc(SCc3ccccc3C)nn2C1CC(C)C (centres undefined) | . | -17% | 7% | -1% | . | -29%[59 µM]
COc1ccc(NC(=O)CCc2c(C)nc3nc(CNC(=O)OC(C)(C)C)nn3c2C)cc1OC | . | -14% | 19% | 1% | . | 10%[59 µM]
Cn1cccc1CNC(=S)Nc1ccccc1Cl | 1 | -3% | 36% | -38% | -26% | ?
Nn1c(-c2ccccn2)nnc1-c1ccccn1 | 2 | 79µM* | 40% | 32µM* | -1% | 16%[12.7 µM]
CN1CCN(c2ncc3nc(-c4cc(F)cc(F)c4)c(=O)n(CCc4ccccc4)c3n2)CC1 | . | . | . | . | . | -8%[0.501 µM]
CCC(C)(CCN1CCOCC1)N(Cc1cc2ccccc2n(C)c1=O)C(=O)C1CCCCC1 (centres undefined) | . | -14% | . | . | . | .
COc1ccc(C(=O)c2nc3c(n2O)CCCC3)cc1OC | 7 | 50µM* | 1% | -27% | 2% | ?
CC(=O)NN1C(=O)/C(=C\c2ccc(Br)o2)SC1=S | -2 | -26% | ? | ? | ? | 40µM*
CN(C)c1ccc(C(c2nnnn2C(C)(C)C)N2CCc3ccccc3C2)cc1 (centres undefined) | . | . | . | ? | . | 40µM*
O=C(CS(=O)(=O)c1ccccc1)Nc1nccs1 | 3 | 6% | -5% | -18% | -14% | -11%
Nc1cccc2c1C(=O)c1ccc(Cl)cc1C2=O | 3 | 14µM* | ? | . | ? | .
COc1cccc2nc3cc(C)c(C)cc3nc12 | ? | -20% | 6% | 3% | 17µM* | -26%
O=C(O)c1cc2c(cc1NC(=O)c1ccccc1OC(F)F)OCCCO2 | -6 | 3% | 20% | 10% | -6% | -5%[59 µM]
COc1cccc(/C=C/C(=C2\C(=O)N(c3ccccc3)N=C2C)c2ccc(Br)cc2)c1OC | 8 | ? | 40µM* | . | ? | .
Cc1ccc(NC(=S)Nc2ccc(C(C)C)cc2)cc1S(=O)(=O)N1CCCCCC1 | -7 | -25% | -23% | -13% | ? | 45µM*
O=C1Nc2ccccc2C1=Nc1ccc2[nH]c3ccccc3c2c1 | -1 | 35µM* | ? | . | -2% | .
Cc1ccc(S(=O)(=O)N2CCOCC2)cc1C(=O)Nc1ccccc1C(=O)O | . | -15% | 30% | -13% | . | -1%[59 µM]
SMILES | PI5P4K alpha inh | JMJD2A Tudor | HP1b chromo inh | BAZ2B block | PLK1 PBD block | G9a block
COc1cc(OC)c(OC)cc1CN1CCc2ccccc2C1 | . | 56µM* | ? | ? | -3% | 13µM*
c1ccc(-c2nn[nH]n2)cc1 | 2 | -25% | 14% | -19% | -2% | ?
Cc1ccc2c(c1)c1nnc(SCC(=O)Nc3ccccc3C(F)(F)F)nc1n2CC(=O)O | 1 | -5%[57.1 µM] | 40% | -16% | -10% | -10%
COC(=O)C(C)Sc1nc2c(c(=O)n(C)c(=O)n2C)n1CCC(C)C (centres undefined) | 4 | 12% | 20% | -2% | -4% | 79µM*
O=C(O)c1cccc(Cn2c(Cl)c(/C=N/NC(=O)c3cccc(O)c3)sc2=O)c1 | -1 | -14% | 11% | 1% | -4% | 14%
Cc1ccc(N2C(=O)[C@@H]3[C@H](C2=O)[C@H]2C=CC=NN2[C@@H]3C(=O)Nc2ccc(Cl)cc2)cc1 | -27 | -8%[57.1 µM] | 2% | 50µM* | ? | 3.2µM*
CCOc1ccc(NC(=S)NCc2ccc3[nH]c(C)cc3c2)cc1 | 1 | 50µM* | -15% | . | -24% | ?
O=C(COC(=O)C1CCN(S(=O)(=O)c2ccc(Cl)c(C(F)(F)F)c2)CC1)NCC1CCCO1 (centres undefined) | 2 | . | . | . | -2% | .
O=C(NC1CCCCCC1)c1ccc(CS(=O)c2cccc(Cl)c2)o1 (centres undefined) | . | -14% | 29% | ? | . | -29%[59 µM]
CCC1=NN2C(=N)/C(=C/c3ccc(OS(=O)(=O)c4ccccc4)cc3)C(=O)N=C2S1 | -63* | -31% | 5% | -5% | ? | .
COc1ccccc1-c1ccc(/C=C2\C=CC(=O)O2)o1 | -27 | ? | -27% | 50µM* | 16% | ?
CC(=O)c1ccc(NC(=O)CSc2nnc(C3CC3)n2C2CC2)cc1 | 8 | -9% | -1% | . | -1% | .
Cn1cccc1/C=N/NC(=O)Cc1cccc2ccccc12 | 1 | ? | -12% | 14µM* | -6% | ?
Cc1ccc(C)c(NC(=O)c2ccc3c(=O)n4c(nc3c2)CCC4)c1 | -2 | 5% | 28% | 2% | 3% | 22%[12.7 µM]
O=C(NCC(=O)N(Cc1cccs1)C(C(=O)NC1CCCC1)c1ccncc1)c1ccco1 (centres undefined) | -3 | 1% | 27% | ? | -7% | ?
CC(C)NCCOCCOc1ccccc1F | 3 | 1.8µM* | ? | 50µM* | -7% | 4.5µM*
COc1ccc(N=C(N)SCc2ccccn2)cc1 | -7 | 50µM* | ? | ? | -12% | 16µM*
O=C(NCc1cccs1)C1CCCN1C(=O)Nc1ccccc1Cl (centres undefined) | 2 | -18% | -5% | -2% | 3% | ?
Cc1c(C)n(CCC#N)c2ccccc12 | 3 | ? | -13% | ? | -6% | -12%[59 µM]
